TDP1 inh: qHTS Assay for Inhibitors of Tyrosyl-DNA Phosphodiesterase (TDP1) | Tyrosyl-DNA phosphodiesterase 1 (Homo sapiens), Q9NUW8 | recombinant TDP1, AlphaScreen DNA substrate cleavage | Potency, µM (titrated, usually from 130 µM), inactives show top-dose activity change, negative = inhibition, actives largely listed as inhibitors | actives 0.28% (n = 350,000) | AID 485290, 2010; further: potency means the concentration at half of the fitted maximal effect; on the % scale 0 is the no-effect control and ±100 the full control effect; nearly all actives have a fitted effect of over 40% in size
Target sequence (Q9NUW8 whole entry, looked up): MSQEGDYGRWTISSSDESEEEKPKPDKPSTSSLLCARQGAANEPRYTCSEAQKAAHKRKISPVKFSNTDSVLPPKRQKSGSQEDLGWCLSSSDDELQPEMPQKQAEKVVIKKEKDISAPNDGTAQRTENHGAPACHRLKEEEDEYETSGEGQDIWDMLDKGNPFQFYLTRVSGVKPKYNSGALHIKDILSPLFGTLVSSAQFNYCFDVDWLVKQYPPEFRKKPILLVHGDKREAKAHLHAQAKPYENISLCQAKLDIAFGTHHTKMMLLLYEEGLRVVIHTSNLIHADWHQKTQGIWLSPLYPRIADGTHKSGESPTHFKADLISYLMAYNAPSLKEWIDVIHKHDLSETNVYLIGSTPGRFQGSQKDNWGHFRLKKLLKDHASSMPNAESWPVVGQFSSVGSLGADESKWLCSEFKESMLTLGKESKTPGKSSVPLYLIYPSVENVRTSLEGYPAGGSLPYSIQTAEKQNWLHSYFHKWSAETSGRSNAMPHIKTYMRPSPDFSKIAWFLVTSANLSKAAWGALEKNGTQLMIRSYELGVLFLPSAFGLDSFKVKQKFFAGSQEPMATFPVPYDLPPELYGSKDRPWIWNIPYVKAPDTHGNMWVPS
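Recombinant human Tdp1 (E. coli-expressed, 1 nM final) preincubated with compounds 15 min at room temperature, then 5'-biotin/3'-phosphotyrosine-FITC DNA substrate (15 nM final) added for 5 min. AlphaScreen beads (10 ug/ml final) added 10 min; cleavage lowers signal.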
HepG2 viability: qHTS for Inhibitors of TGF-b: Cytotox Counterscreen; AID 588856, 2011; actives 0.76% (n = 410,000); Potency, µM (top dose mostly 46.1 µM), for the others: at the top dose activity change, negative = cytotoxicity, hits mostly cytotoxic; HepG2 CAGA-GFP viability, ATP luminescence, 18 h; further: potency means the concentration at half of the fitted maximal effect
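HepG2 CAGA-GFP cells (1000/well, DMEM with 1% FBS) received compound, then TGF-beta at 500 pg/mL final, and were incubated 18 hours at 37 degrees C. Viability was read by CellTiter-Glo luminescence. Media-only wells were set as complete cell-killing and DMSO as no toxicity.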
TDP1 cell CPT: qHTS for Inhibitors of human tyrosyl-DNA phosphodiesterase 1 (TDP1): qHTS in cells in presence of CPT. chicken DT40 Tdp1-/-;hTDP1 cells + 20 nM CPT, ATP luminescence, 48 h. Potency, µM (top dose mostly 46.2 µM), for the others: at the highest dose activity change, negative = growth inhibition, usual class: inhibitors. actives 12% (n = 420,000); further: potency means the concentration at half of the fitted maximal effect; on the % scale 0 is the no-effect control and ±100 the full control effect; nearly all actives have a fitted effect of over 55% in size
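Chicken DT40 Tdp1-/- cells stably complemented with human TDP1 were seeded at 400 cells/well in medium containing 20 nM camptothecin, exposed to pin-transferred compounds, and grown at 37 °C for at least 48 hr. Viability was read as ATP luminescence.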
DT40 TDP1 no CPT: qHTS for Inhibitors of human tyrosyl-DNA phosphodiesterase 1 (TDP1): qHTS in cells in absence of CPT | Potency, µM (highest dose often 46.2 µM), inactives show at the highest dose activity change, negative = growth inhibition, usual class: inhibitors | DT40 Tdp1-/- hTDP1 cells, no CPT, ATP luminescence, 48 h | actives 15% (n = 420,000) | AID 686978, 2013; further: potency means the concentration at half of the fitted maximal effect; on the % scale 0 is the no-effect control and ±100 the full control effect; nearly all actives have a fitted effect of over 55% in size
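Readout: luminescence from CellTiter-Glo after 30 min in the dark at RT. Cells: DT40 Tdp1-/- with stable hTDP1, 400/well. Exposure: compounds alone, ≥48 hr, 37 °C.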
TGFb SMAD3 inh: qHTS for Inhibitors of TGF-b | HepG2 CAGA-GFP TGF-b/SMAD3 reporter, GFP fluorescence, 18 h; TGF-beta stimulated, 500 pg/mL final | Potency, µM (titrated, usually from 46.1 µM), for inactives: top-dose activity, negative = inhibition, actives largely listed as inhibitors | actives 1.2% (n = 410,000) | AID 588855, 2011; further: potency means the concentration at half of the fitted maximal effect; on the % scale 0 is the no-effect control and ±100 the full control effect; nearly all actives have a fitted effect of over 65% in size
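Using HEPG2 CAGA-GFP reporter cells at 1000 cells/well, we pinned test compounds, stimulated with recombinant TGF-beta (500 pg/mL final) and measured total well GFP after 18 h.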
IL1B secr inh: qHTS for Inhibitors of Inflammasome Signaling: IL-1-beta AlphaLISA Primary Screen | THP-1 LPS/ATP IL-1B secretion, AlphaLISA, 16 h; active compounds read low | actives 4.7% (n = 360,000) | activity change, % at 57.5 µM | AID 743279, 2014; in the data active means activity change below about -50%; inconclusive means mostly about -30% to -49%; further: on the % scale 0 is the no-effect control and ±100 the full control effect
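Secreted IL-1B measured by AlphaLISA bead assay after 16 h compound exposure of THP-1 cells; compounds (final up to 57.5 uM) added 1 h before LPS (250 ng/mL) and ATP (1.25 mM) stimulation; lower signal means less secretion.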
Starred values were filed as active, the others as inactive; ? = inconclusive; . = no result given; ! = not confirmed by another sample; [ ] = another dose, or the depositor's remark. Shown are actives, neighbours in structure and some others; about 19% of the full set was active somewhere. Unless noted, the call rests on the fitted dose curve; in most records, active means well fitted curve in the direction sought with a large enough effect; inconclusive means small, poorly fitted or top-dose-only effect, or another doubt; inactive means no such curve, though single readings can be large; an effect the other way counts as inactive or inconclusive.

SMILES | TDP1 inh | HepG2 viability | TDP1 cell CPT | DT40 TDP1 no CPT | TGFb SMAD3 inh | IL1B secr inh
O=C(Nc1nnc(-c2ccco2)o1)c1ccc([N+](=O)[O-])s1 | 8% | -56% | 8.2µM* | 9.2µM* | ? | 1
CC(C(=O)Nc1ccc(N2CCOCC2)cc1)N1C(=O)c2ccccc2C1=O (centres undefined) | 9% | 7% | -12% | -2% | 3% | 24
COc1ccc(C(=O)OCC(=O)Nc2ccc(Cl)c(C(F)(F)F)c2)c(OC)c1OC | -3% | -37% | 21µM* | 21µM* | ? | -20
CCCCCn1c(=NC(=O)c2ccco2)c(C(=O)OCC)cc2c(=O)n3ccccc3nc21 | 3% | -24% | 16µM* | 15µM* | ? | -74*!
CCOC(=O)c1c(NC(=O)C2CCCCC2)sc2c1CCN(C(C)C)C2 | . | -23% | 15µM* | 13µM* | -4% | -9
Cc1ccccc1-c1nc(P(=O)(c2ccccc2)c2ccccc2)c(N2CCOCC2)o1 | 5% | -3% | ? | ? | -28% | -67*
Cc1ccc(Cc2c(-c3ccc(C)cc3)nc3ccc(Cl)cn23)cc1 | . | -18% | ? | ? | -29% | 29
OCCNc1ncnc2c1ncn2[C@H]1CN(Cc2ccncc2)C[C@@H](CO)O1 | . | -3% | -8% | 2% | 17% | -89*
CC(=O)NNC(=O)c1nc(-c2ccccc2)c(C)o1 | 3% | -10% | -1% | -6% | -18% | -6
COCc1nnc(NC(=O)CCCOc2ccccc2)s1 | 5% | 2% | 0% | -1% | 17% | -5
COc1ccc(OCc2cc(C(=O)NCCN3CCCc4ccccc43)no2)c(Cl)c1 | 10% | -61% | 15µM* | 18µM* | ? | -3
COc1cccc(/C=C2/SC(=S)N(CC(=O)Nc3nnc(C)s3)C2=O)c1 | 11% | 2% | ? | 11% | -5% | 23
CC(=O)N1CCC2(CC1)CCN(c1ccccn1)CC2 | . | . | 0% | -26% | . | .
O=C(Nc1nccs1)c1ccc(S(=O)(=O)N2CCOCC2)cc1 | 2% | -30% | ? | 16µM* | -29% | 0
ClCc1nc2ccccc2n1Cc1ccccc1 | . | -10% | 10µM* | 7.3µM* | 2% | -2
NC(=S)N/N=C/c1ccccc1OCCSc1ccc(Cl)cc1 | 8% | -61% | 13µM* | 15µM* | -21% | ?
O=C(c1ccc(N2CCCC2=O)cc1)N1CCCCCC1 | 5% | -21% | -18% | 2% | 9% | -9
Cc1ccccc1CN1c2ccccc2-c2nc(SCC(=O)NCc3ccccc3)ncc2S1(=O)=O | -8% | -2% | ? | ? | 9% | .
Cc1ccc(C(=O)c2ccccc2C(=O)OCC(=O)NC(=O)NC(C)(C)C)cc1 | 2% | -1% | -16% | -26% | 0% | 20
COc1ccc(C2Nc3ccccc3C(=O)N2Cc2ccccc2C(F)(F)F)cc1COc1ccc(NC(C)=O)cc1 (centres undefined) | -13% | . | . | . | . | .
CCOc1ccc2[nH]c(=O)c(CN(CCc3ccccc3)C(=O)N3CCCC3)cc2c1 | 4% | -10% | 13µM* | ? | -4% | -2
Brc1cccc(-c2cnn3c(-c4ccccc4)cc(-c4ccccc4)nc23)c1 | . | -8% | -17% | -9% | 4% | .
Cc1cc(C)nc(SCC(=O)N/N=C\C(Br)=C\c2ccccc2)n1 | -3% | 13% | 6.5µM* | 15µM* | 2% | -13
Cn1cc([N+](=O)[O-])c(C(=O)Nc2nccs2)n1 | 6% | -95% | 4% | 13% | ? | -98*
OCCC1CN(Cc2nc(-c3ccc(F)cc3)cs2)CCN1CCc1ccccc1 (centres undefined) | . | -41% | ? | ? | -30% | -10
SMILES | TDP1 inh | HepG2 viability | TDP1 cell CPT | DT40 TDP1 no CPT | TGFb SMAD3 inh | IL1B secr inh
CC(Cl)C(=O)Nc1cc(C(C)(C)C)nn1-c1ccccc1 (centres undefined) | 1% | -3% | 2% | -13% | 21% | -9
C/C(O)=C\c1nc2ccccc2oc1=O | 2% | -38% | 10µM* | 7.3µM* | -16% | 40
Oc1ccc(/C=N/n2c(-c3ccco3)csc2=Nc2cccnc2)c(O)c1 | 7% | -24% | 12µM* | 15µM* | ? | 21
Cc1ccccc1OCc1nnc(SCc2cc(=O)c3cccc(F)c3[nH]2)n1C | 0% | -27% | ? | ? | -27% | .
CC[C@H](C)[C@H](NC(=O)[C@H](CO)NC(=O)[C@H](CC(C)C)NC(=O)[C@@H]1CCCN1C(=O)[C@@H]1CCCN1C(=O)[C@H](CC(=O)O)NC(=O)[C@@H](N)CC(=O)O)C(=O)N[C@@H](CC(=O)O)C(=O)N[C@@H](CC(C)C)C(=O)N[C@H](C(=O)N[C@@H](Cc1ccccc1)C(=O)N[C@@H](Cc1cnc[nH]1)C(=O)N[C@@H](CC(C)C)C(=O)N[C@@H](CC(C)C)C(=O)N[C@@H](CCCNC(=N)N)C(=O)N[C@H](C(=O)N[C@@H](CC(C)C)C(=O)N[C@@H](CC(C)C)C(=O)N[C@@H](CCC(=O)O)C(=O)N[C@@H](CC(C)C)C(=O)N[C@@H](C)C(=O)N[C@@H](CCCNC(=N)N)C(=O)N[C@H](C(=O)N[C@@H](CCC(N)=O)C(=O)N[C@@H](CO)C(=O)N[C@@H](CCC(N)=O)C(=O)N[C@@H](CCCNC(=N)N)C(=O)N[C@@H](CCC(=O)O)C(=O)N[C@@H](CCCNC(=N)N)C(=O)N[C@@H](C)C(=O)N[C@@H](CCC(=O)O)C(=O)N[C@@H](CCC(N)=O)C(=O)N[C@@H](CC(N)=O)C(=O)N[C@@H](CCCNC(=N)N)C(=O)N[C@H](C(=O)N[C@H](C(=O)N[C@@H](Cc1ccccc1)C(=O)N[C@@H](CC(=O)O)C(=O)N[C@@H](CO)C(=O)N[C@H](C(N)=O)C(C)C)[C@@H](C)CC)[C@@H](C)CC)[C@@H](C)O)[C@@H](C)O)[C@@H](C)O | 9% | . | . | . | . | .
Cc1ccc(NC(=O)COC(=O)c2ccccc2OCC(=O)Nc2ccc(Br)cc2)c(C)c1 | . | 0% | ? | ? | 7% | .
Cc1nc2ccccc2c(=O)n1/N=C/c1ccc(O)c(O)c1O | . | -13% | ? | ? | ? | 8
C/C(N)=C(/C#N)C(=O)CSc1nnc(-c2ccccc2)n1C | 0% | -2% | 0% | -12% | -1% | 9
O=C(CSc1nc2c(oc3ccccc32)c(=O)n1-c1ccccc1)Nc1ccccc1F | -2% | -19% | ? | ? | -26% | .
Cc1cc(NC(=O)CCC(=O)N(CC(=O)NC2CCCC2)c2ccc(Cl)cc2)no1 | 14% | -2% | 0% | -10% | 7% | 0
COc1ccc(N2CC(C)Cn3c2nc2c3c(=O)n(Cc3ccc(C)cc3)c(=O)n2C)c(OC)c1 (centres undefined) | 8% | 19% | ? | 16µM* | -22% | ?
Nc1c(C(=O)Nc2ccc(C(=O)O)cc2)sc2nc3c(cc12)CCCC3 | . | 14% | -4% | ? | -8% | .
Cc1ccc(-c2cc3c(n2-c2ccc(F)cc2)CC(C)(C)CC3=O)cc1 | 7% | -24% | 16µM* | 18µM* | -32% | .
O=C(Cn1ccc2ccccc2c1=O)NCCC(=O)N1CCN(c2cccc(C(F)(F)F)c2)CC1 | 8% | -13% | 21µM* | 16µM* | -6% | -17
O=C(NCC(c1cccs1)N1CCOCC1)c1cc(F)cc(F)c1 (centres undefined) | . | -8% | 21µM* | 15µM* | -2% | 21
